# Source: PubChem BioAssay (several laboratories)
# Compounds with a hit are over-represented: about 2.7% of the library has one in this group of screens.
# PfG6PD inh: PfG6PD enzyme inhibitors, primary screen, biochemical, fluorescence intensity, uHTS; glucose-6-phosphate dehydrogenase-6-phosphogluconolactonase (Plasmodium falciparum 3D7); PfGluPho enzyme, NADPH resazurin-diaphorase fluorescence; inhibition, % at 20 µM; hit rate 0.78% among 350,000; AID 504690, 2011;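 active = inhibition reaching at least a set limit at 20 µM in the primary screen, cut at about 59% in these data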
# FAS-TE inh: FAS thioesterase domain inhibitors, primary screen, biochemical, fluorescence intensity, uHTS; Fatty acid synthase (Homo sapiens), P49327; recombinant FAS-TE, OMFH fluorogenic substrate, fluorescence endpoint; inhibition, % at 15 µM; hit rate 0.67% among 360,000; AID 602261, 2012;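 active = compounds whose normalised, plate-corrected inhibition of enzyme fluorescence in the single-dose primary screen is 50% or more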
# Neddylation inh: inhibitors of cullin neddylation, primary screen, biochemical, TR-FRET, uHTS, NAE and Ubc12; hit rate 0.58% among 360,000; AID 651699, 2012; calls only at 25 µM; NEDD8-conjugating enzyme Ubc12 (Homo sapiens) + NEDD8-activating enzyme E1 regulatory …; in the data active = inhibition above about 36%
# Target sequence (P61081 whole entry, looked up): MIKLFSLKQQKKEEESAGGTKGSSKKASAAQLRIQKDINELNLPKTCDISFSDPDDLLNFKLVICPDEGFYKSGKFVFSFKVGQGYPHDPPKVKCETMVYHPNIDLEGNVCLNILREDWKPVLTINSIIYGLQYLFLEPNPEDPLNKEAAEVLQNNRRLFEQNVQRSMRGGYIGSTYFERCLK
# Target sequence (Q13564 whole entry, looked up): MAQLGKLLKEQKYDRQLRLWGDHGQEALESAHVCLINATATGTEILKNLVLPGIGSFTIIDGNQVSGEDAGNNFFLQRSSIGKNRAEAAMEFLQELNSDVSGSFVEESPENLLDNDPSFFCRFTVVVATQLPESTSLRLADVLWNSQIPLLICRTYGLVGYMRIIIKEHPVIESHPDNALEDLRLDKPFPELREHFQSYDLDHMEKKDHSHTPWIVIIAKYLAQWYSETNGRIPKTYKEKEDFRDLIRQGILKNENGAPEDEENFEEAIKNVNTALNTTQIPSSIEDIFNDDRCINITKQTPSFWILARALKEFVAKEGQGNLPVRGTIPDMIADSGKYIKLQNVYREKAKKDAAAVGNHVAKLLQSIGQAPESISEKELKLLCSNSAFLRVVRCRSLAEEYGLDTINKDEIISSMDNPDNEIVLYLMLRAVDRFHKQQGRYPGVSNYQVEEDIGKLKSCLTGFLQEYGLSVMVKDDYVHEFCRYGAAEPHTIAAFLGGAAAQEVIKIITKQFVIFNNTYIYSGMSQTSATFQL
# proKLK7 act: proKLK7 zymogen activators, primary screen, biochemical, fluorescence intensity; hit rate 0.9% among 370,000; Kallikrein-7 (Homo sapiens), P49862; activation, % at 7 µM; purified proKLK7, EDANS-DABCYL substrate fluorescence; 100% is mature enzyme control, 0% vehicle;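 active = activation above the mean of all tested compounds plus 3 SD, computed per campaign excluding outliers beyond control limits, cut at about 13% in these data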
# Neddyl conf: blockade of NEDD8 conjugation to cullin – biochemical, TR-FRET, single concentration, confirmation | shares compounds with Neddylation inh | TR-FRET cullin neddylation biochemical assay | calls only at 25 µM | hit rate 13% among 1,800; in the data active = inhibition above about 40%;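 also: neddylation substrate is the cullin 1 ring ligase complex with SKP2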
# Calls only; 0 = inactive; - = not tested or not shown; + = active, no number; ! = a repeat was not active.
SMILES,PfG6PD inh,FAS-TE inh,Neddylation inh,proKLK7 act,Neddyl conf
COc1ccc2cc(C(=O)C3CCCN(Cc4cnc(N5CCOCC5)s4)C3)ccc2c1 (stereo unspecified),0,0,+,0,0
CCOc1ccc(C2NC(=O)c3ccccc3O2)cc1OCC (stereo unspecified),0,0,+,0,0
COc1ccc(N2CSC3=C(C#N)C(c4cccs4)CC(=O)N3C2)cc1 (stereo unspecified),0,0,0,0,-
CC(=O)NC1CCCCN(Cc2cccc(F)c2)C1=O (stereo unspecified),-,-,-,0,-
CNc1cncc(-c2ccccc2NC(C)=O)n1,-,0,+,0,0
CCn1c(=O)c2cc(C(=O)N3CCOCC3)sc2c2ccccc21,0,0,+,0,-
COc1ccc(-c2cc3ccc(OCC(N)=O)cc3oc2=O)cc1OC,0,0,+,0,0
C[C@H](NC(=O)c1[nH]cnc1C(=O)Nc1ccccc1F)c1ccccc1,0,0,0,0,-
C/C=C/C(=O)N1CCC(C(=O)NCC2COc3ccccc3O2)CC1 (stereo unspecified),-,-,-,0,-
COc1ccc(C2CC(c3cccs3)=NN2C(=O)CSC2=NCCS2)cc1 (stereo unspecified),0,0,+,0,0
OC(c1ccccc1)(c1ccccc1)C1CCN(CCCNc2ccc(Cl)cc2Cl)CC1,-,-,-,0,-
Cc1ccccc1NC(=O)CN1C(=O)NC2(CCc3ccccc32)C1=O (stereo unspecified),0,0,0,0,-
CCCCCCCCN1C(=O)[C@@H](CC(=O)NCc2ccccc2)C[C@@]2(C(=O)OC)C1=C[C@H](C1CCCC1)O[C@@H]2C,-,-,-,0,-
CC(NC(=O)C1C(=O)N(CCO)C2(C)CC1c1ccccc1O2)c1ccccc1 (stereo unspecified),0,0,0,0,-
Cc1cc(NC(=O)COC(=O)c2nccnc2N)n(-c2ccccc2)n1,0,0,+,0,-
NC(=O)c1cccc(S(=O)(=O)N2CCCCC2)c1,0,0,0,0,-
O=C1C=CC2(C=C1)O[C@H](Cc1ccccc1)[C@@H](Cc1ccccc1)O2,0,0,0,0,-
CCN(CCO)c1ncnc2c1sc1nc(C(C)C)c3c(c12)CC(C)(C)OC3,0,0,0,0,-
Cc1cccc(-n2ncc3c(NCCCN4CCCC4=O)ncnc32)c1,0,0,+,0,-
COc1ccc(-c2cc(C(F)(F)F)nc(SCC(=O)N3CCOCC3)n2)cc1OC,0,0,+,0,0
S=c1[nH]nc(-c2cc(-c3ccccc3)n[nH]2)n1/N=C/c1c(Cl)cccc1Cl,0,0,+,0,0
CCOC(=O)c1sc(=S)n(-c2ccc(OC)cc2)c1C,0,0,0,0,-
CCN1C(=O)CCN(C2CCCC2)c2nc(Nc3ccc(C(=O)NC4CCN(C)CC4)cc3OC)ncc21,0,0,+,0,0
COc1ccc(NC(=O)N2CCC(c3nc4ccc(Cl)cc4[nH]3)CC2)cc1OC,-,-,-,0,-
CCOC(=O)c1oc2c(CN3CCN(C)CC3)c(O)ccc2c(=O)c1-c1ccccc1OC,0,0,0,0,-
SMILES,PfG6PD inh,FAS-TE inh,Neddylation inh,proKLK7 act,Neddyl conf
S=c1[nH]nc(-c2cc(-c3ccccc3)n[nH]2)n1/N=C/C=C/c1ccco1,0,0,+,0,0
N#Cc1ccccc1OCC(=O)N1N=C(c2cccs2)CC1c1ccco1 (stereo unspecified),0,0,+,0,0
N#CCc1ccc(OC[C@@H](O)CN2CCC(C(O)(c3ccccc3)c3ccccc3)CC2)cc1,-,-,-,0,-
N#Cc1c(NC(=O)c2ccccc2)sc2c1CCCCC2,0,0,-,0,-
C=CCOC(=O)COc1ccc2c(C)c(C)c(=O)oc2c1C,0,0,+,0,-
Cc1cc(-c2ccccc2)c2nncn2n1,0,0,+,0,+
O=C(CNC(=O)c1ccccc1Br)N/N=C/c1ccccc1O,0,0,+,0,0
CN(C)c1nc(N2CCN(c3ccccc3)CC2)c(C#N)c(=O)o1,0,0,0,0,-
Fc1ccc(Nc2nc(NCc3ccco3)c3ccccc3n2)cc1,0,0,+,0,-
CCCc1cc(=O)oc2c(C)c3occ(C)c3cc12,0,0,+,0,0
Cc1cc(-c2ccccc2)c2c3c(cn2n1)c(=O)n(C)c(=O)n3C,0,0,0,0,-
COc1ccc(C(=O)Nc2ccc(NC(=O)c3ccccc3)cc2)cc1S(=O)(=O)N1CCOCC1,0,0,+,0,0
COCCOC(=O)C(C#N)c1nc2ccccc2nc1N1CCCC1 (stereo unspecified),0,0,+,0,0
CCOc1cc(C2C(C#N)=C(N)OC(C)=C2C(C)=O)cc(Br)c1O (stereo unspecified),0,0,0,0,-
CCN1CCc2c(sc(NC(=O)c3ccc4ccccc4c3)c2C(N)=O)C1,-,0,+,0,-
COc1ccc(-c2nn(-c3ccccc3)cc2C2CC(c3cccs3)=NN2C(=O)CCC(=O)O)cc1 (stereo unspecified),0,0,+,0,0
CCOC(=O)[C@@]12CN(C(=O)OC(C)(C)C)CC=C1N(Cc1ccc(OC)cc1)C(=O)[C@H]2CC(=O)NCc1cccs1,-,-,-,0,-
O=[N+]([O-])c1ccc(N/N=C/c2cccnc2)cc1,0,0,0,0,-
CCC1CCCN1Cn1cnc2c([nH]c3ccccc32)c1=O (stereo unspecified),0,0,+,0,0
COC(=O)[C@]12C[C@H](CC(=O)N3CCN(C(=O)c4ccco4)CC3)C(=O)N(Cc3ccco3)C1=C[C@H](C1CCCC1)O[C@@H]2C,-,-,-,0,-
O=C(O)COc1ccc2c3c(c(=O)oc2c1)CCC3,0,0,-,0,-
C#CCOCCOCCOCCNc1nc(N2CCN(C(=O)CCCCCCCCCCNC(=O)[C@@H](CCC(=O)O)n3cc(CCCCCN)nn3)CC2)nc(N2CCN(C(=O)CCCCCCCCCCNC(=O)[C@H]([C@@H](C)CC)n3cc(CCCCCN)nn3)CC2)n1,0,0,0,-,-
CN(C)c1ccc(C2Nc3ccccc3C(=O)N2CCN2CCNC2=O)cc1 (stereo unspecified),0,0,0,0,-
COc1cc(/C=C(\CCC(=O)O)c2nc3ccccc3s2)ccc1OCC(=O)Nc1c(Cl)cccc1Cl,0,0,+,0,-
CC(CCc1ccccc1)NC(=O)COC(=O)c1cccc(N(C)C)c1 (stereo unspecified),0,0,+,0,0
COc1ccc2cc(/C(C)=N/NC(=O)C3CC3)ccc2c1,0,0,+,0,0
O=C(OC12CCCN(C1)/C(=C/c1ccncc1)C2)c1ccco1 (stereo unspecified),-,-,-,0,-
